ChEMBL document CHEMBL1157539, “Thousands of chemical starting points for antimalarial lead identification” (Nature, 2010)
“And” between values parts separate entries of the source, which are not always exact repeats. Equal values may be shown once.

Columns and labels:
Assay type in all cases: functional
[1] = tested on: Plasmodium falciparum; assay: GSK_TCMDC: Inhibition of Plasmodium falciparum 3D7 in whole red blood cells, using parasite LDH activity as an index of growth. Test compounds present at 2uM
[2] = tested on: Plasmodium falciparum; assay: GSK_TCMDC: Inhibition of Plasmodium falciparum Dd2 in whole red blood cells, using parasite LDH activity as an index of growth. Test compounds present at 2uM
[3] = tested on: HepG2; assay: GSK_TCMDC: Percent inhibition of human HepG2 cell line. Test compounds present at 10uM.

Row | Structure (SMILES) | Inhibition [1] | Inhibition [2] | Inhibition [3]
1 | CN(C)CCCn1cc(C(=O)OC2CC3CCC(C2)N3C)c2cc(-c3ccccc3)ccc21.Cl (stereo not drawn) | 97% | 96% | 97%
2 | CC1(CCCCN2CC=C(c3c[nH]c4ccccc34)CC2)C(=O)Nc2ccccc21 (stereo not drawn) | 94% | 90% | 3%
3 | Cc1nc(C)c(-c2ccc(Oc3ccc(OC(F)(F)F)cc3)cc2)c(OC(=O)N(CCNC(C)C)C(C)C)c1Br.Cl | 98% | 97% | 35%
4 | Cc1[nH]c2ccccc2c1C1=CCN(CCCCC23CCCc4cccc(c42)NC3=O)CC1 (stereo not drawn) | 95% | 91% | 9%
5 | CC(=O)Nc1ccc2[nH]cc(C3CCN(CC4CCC(NC(=O)/C=C/c5ccc(Cl)c(Cl)c5)CC4)CC3)c2c1 (stereo not drawn) | 100% and 90% | 99% and 59% | 10% and 18%
6 | COc1cccc(C(=O)C2CC2CN2CC=C(c3c(C)[nH]c4ccccc34)CC2)c1 (stereo not drawn) | 92% | 87% | 13%
7 | CN1CC=C(c2csc3ccc(NC(=O)Nc4ccc(-c5ccncc5)c(Cl)c4)cc23)CC1 | 100% | 100% | 10%
8 | C=C[C@H]1CN2CC[C@H]1C[C@H]2[C@H](O)c1cc(-c2ccc(Cl)cc2)nc2ccc(OC)cc12.Cl | 99% | 98% | 38%
9 | CN(C)c1cccc(CN2CC=C(c3c[nH]c4ccc(Cl)cc34)CC2)c1 | 93% | 87% | 40%
10 | O=C(/C=C/c1ccsc1)NC1CCC(CN2CCC(c3c[nH]c4ccccc34)CC2)CC1 (stereo not drawn) | 82% | 20% | 29%
11 | CC[C@H]1CN2CC[C@H]1C[C@H]2[C@H](O)c1cc(-c2ccc3ccccc3c2)nc2ccc(OC)cc12.Cl | 99% | 99% | 49%
12 | Cc1ccc(CC(C)NCC(O)c2cccc(C(F)(F)F)c2)cc1.Cl (stereo not drawn) | 99% | 97% | 6%
13 | N#Cc1ccc(N(CC(=O)NCCc2ccc(F)cc2)CC2CC2)c2ccccc12.O=C(O)C(F)(F)F | 91% | 23% | 28%
14 | O=C(c1cc(C(=O)NCc2ccc(Cl)cc2)c(=O)n(Cc2ccc(Cl)cc2)c1)c1cc(F)ccc1O | 93% | 2% | 7%
15 | Br.COc1ccc(C[C@@H](C)NC[C@H](O)c2cccc(Cl)c2)cc1F | 88% | 76% | 2%
16 | O=C(Nc1ccccc1OC(F)(F)F)NC1CCC(CN2CCC(c3c[nH]c4ccccc34)CC2)CC1 (stereo not drawn) | 100% and 99% | 60% and 70% | 33% and 35%
17 | CC[C@H]1CN2CC[C@@H]1C[C@H]2[C@H](O)c1cc(N2CCSCC2)nc2ccc(OC)cc12 | 99% | 98% | 2%
18 | CC[C@H]1CN2CC[C@@H]1C[C@H]2[C@H](O)c1cc(N2CCC(N3CCCCC3)CC2)nc2ccc(OC)cc12 | 99% | 77% | 0%
19 | CC(C)(C)c1ccc(Cn2nc(C(=O)N3CCN(C(=O)C4CCCO4)CC3)c3ccccc32)cc1 (stereo not drawn) | 90% | 83% | 0%
20 | O=C(NC1CCC(CN2CCC(c3c[nH]c4ccccc34)CC2)CC1)c1csc(-c2cccc(Cl)c2Cl)n1 (stereo not drawn) | 99% | 41% | 34%
21 | O=C(CCc1ccc(Cl)cc1Cl)NC1CCC(CN2CCC(c3c[nH]c4ccccc34)CC2)CC1 (stereo not drawn) | 100% and 97% | – | 44% and 33%
22 | O=C(/C=C/c1ccc(Cl)c(Cl)c1)N1CCC(CN2C3CCC2CC(c2c[nH]c4ccccc24)C3)CC1 (stereo not drawn) | 100% | 66% | 84%
23 | CC[C@H]1CN2CC[C@H]1C[C@H]2[C@H](O)c1cc(-c2cccc(C)c2)nc2ccc(OC)cc12.Cl | 100% | 100% | 15%
24 | CCCCCCCc1cc(O)c2c(c1)OC(C)(C)c1ccncc1-2.Cl | 95% | 52% | 0%
25 | O=C(C=Cc1cccc(Cl)c1Cl)NC1CCC(CN2CCC(c3c[nH]c4ccccc34)CC2)CC1 (stereo not drawn) | 83% and 100% | – | 40% and 33%
26 | CC[C@H]1CN2CC[C@H]1C[C@H]2[C@H](O)c1cc(-c2ccccc2C)nc2ccc(OC)cc12.Cl | 100% | 98% | 16%
27 | COc1ccccc1CNCC(O)c1cc(C(F)(F)F)ccc1C(F)(F)F (stereo not drawn) | 100% | 95% | 10%

Row | Structure (SMILES) | Inhibition [1] | Inhibition [2] | Inhibition [3]
28 | C=CC12CCN(CC1)C(C(O)c1ccnc3ccc(OC)cc13)C2 (stereo not drawn) | – | 72% | 0%
29 | CC[C@H]1CN2CC[C@@H]1C[C@H]2[C@H](O)c1cc[n+]([O-])c2ccc(OC)cc12 | 95% | 1% | 0%
30 | S=C(NCCc1ccc(Cl)cc1)N1CCC(CN2CCC(c3c[nH]c4ccccc34)CC2)CC1 | 90% | 7% | 31%
31 | CC(C)CNCc1ccc(-c2ccc(CN(C(=O)Nc3ccccc3)C3CCN(Cc4ccccc4)CC3)cc2)cc1.O=C(O)C(F)(F)F | 100% | 61% | 27%
32 | O=C1COc2ccccc2N1CCN1CCC(NCc2ccc(-c3cccs3)cc2)CC1 | 87% | 18% | 37%
33 | C#CCN1CCC2=C(C1)c1c(O)cc(C(C)CCCc3ccc(F)cc3)cc1OC2(C)C (stereo not drawn) | 98% | 90% | 1%
34 | COCC(=O)N(Cc1ccccc1-c1cccc(CNCCc2ccccc2)c1)C1CCN(Cc2ccccc2)CC1.O=C(O)C(F)(F)F | 93% | 36% | 21%
35 | O=C(/C=C/c1ccc(Cl)c(Cl)c1)Nc1cccc(CN2CCC(c3c[nH]c4ccc(O)cc34)CC2)c1 | 100% | 90% | 11%
36 | COc1c(F)cc(CC(C)NCC(O)c2cccc(Cl)c2)cc1F.Cl (stereo not drawn) | 93% | 86% | 0%
37 | COC(=O)c1ccc(CC(C)NCC(O)c2cccc(I)c2)cc1 (stereo not drawn) | 87% | 54% | 15%
38 | CC[C@H]1CN2CC[C@H]1C[C@H]2[C@H](O)c1ccnc2ccc(O)cc12.Cl | 99% | 2% | 11%
39 | COCCNCc1cccc(-c2ccc(CN(C(=O)Nc3ccccc3)C3CCN(Cc4ccccc4)CC3)cc2)c1.O=C(O)C(F)(F)F | 100% | 45% | 25%
40 | CCOc1ccc(-c2nc3cc(-c4nc5cc(N6CCN(C)CC6)ccc5[nH]4)ccc3[nH]2)cc1.Cl.O | 100% | 99% | 16%
41 | CN(C)c1cccc(CCNCCc2c[nH]c3ccc(Cl)cc23)c1.O=C(O)C(=O)O | 94% | 75% | 19%
42 | CCC(C)CN1CCC(N(C)c2cc(NC(=O)c3cccc(C)c3)ccn2)CC1.O=C(O)C(F)(F)F (stereo not drawn) | 93% | 14% | 1%
43 | COC(=O)c1ccc(CC(C)NCC(O)c2cccc(OCc3ccccc3)c2)cc1.Cl (stereo not drawn) | 86% | 37% | 11%
44 | O=C(NC1CCC(CN2CCC(c3c[nH]c4ccccc34)CC2)CC1)c1cc2ccccc2o1 (stereo not drawn) | 94% | 14% | 34%
45 | CC(C)(C)c1cc(/C=C/C(=O)NC2CCC(CN3CCC(c4c[nH]c5ccccc45)CC3)CC2)cc(C(C)(C)C)c1O (stereo not drawn) | 100% | 100% | 98% and 99%
46 | CC1=C(C(=O)NC2CCC(CN3CCC(c4c[nH]c5ccccc45)CC3)CC2)Cc2ccccc21 (stereo not drawn) | 97% and 99% | 15% and 24% | 41% and 37%
47 | O=C(Nc1ccccc1C(F)(F)F)NC1CCC(CN2CCC(c3c[nH]c4ccccc34)CC2)CC1 (stereo not drawn) | 96% and 86% | – | 46% and 34%
48 | CCOc1ccc2nccc([C@@H](O)[C@@H]3C[C@@H]4CCN3C[C@@H]4CC)c2c1.Cl [ETHYLHYDROCUPREINE HYDROCHLORIDE] | 98% | 99% | 24%
49 | CC(=O)N(Cc1ccccc1-c1ccc(CNCCc2ccccc2)cc1)C1CCN(Cc2ccccc2)CC1.O=C(O)C(F)(F)F | 100% | 85% | 24%
50 | CC(C)CNCc1cccc(-c2ccc(CN(C(=O)NC3CCCCC3)C3CCN(Cc4ccccc4)CC3)cc2)c1.O=C(O)C(F)(F)F | 97% | 51% | 27%
51 | O=C(C=Cc1ccc(F)c(Br)c1)N1CCC(CN2CCC(c3c[nH]c4ccccc34)CC2)CC1 | 100% | 9% | 39%
52 | O=c1c2ccccc2nc(/C=C/c2ccc([N+](=O)[O-])cc2)n1-c1ccccn1 | 98% | 96% | 5%
53 | COC(=O)c1ccc(CC(C)NCC(O)c2cccc(C(F)(F)F)c2)cc1 (stereo not drawn) | 94% and 97% | 73% and 87% | 0%
54 | Oc1ccc(Cl)cc1CN1CCC(CCOC(c2ccccc2)c2ccccc2)CC1 | 98% | 99% | 14%
